Values joined by “and” are separate entries in the source; they are usually repeats but may differ in a detail not shown here. Identical values can stand only once. In all, about 350,000 compounds went through this assay and about 2,100 (0.6%) were called active.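 The calls were made as follows: active = inhibition of the ligand-induced calcium signal above about 50% at the single tested concentration (limit read from the data); inactive = the rest.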 Only a selection was taken, and actives are over-represented in it overall. A structure can be active in one record and inactive in another.

For orientation: inhibition means the change of the read-out against control, counted positive when it falls.

This assay is described as follows: blockers of CRF-evoked CRF-R2/CRF-BP calcium response – cell-based, HEK293, calcium dye fluorescence, uHTS, primary screen (AID 588475). The conditions noted are these: CRF-induced calcium fluorescence, at 11.8 µM, stronger effect = higher value.
In the case of `COCCN1CCn2c(nc3cc(NS(C)(=O)=O)ccc32)C1`, the inhibition was -7.04% (inactive).

For the compound `Cc1nn2c3ccccc3nc2n(C)c1=O`, the inhibition was 83.2% (active).

Regarding `Cc1ccc(/C=N/NC(=S)NC2CCCCC2)o1`, the inhibition is -28.4% (inactive).

As for `Cc1ccc(C(=O)Nc2ccccc2C(=O)NC2CCCCC2)cc1S(=O)(=O)N1CCOCC1`, the inhibition is 72.2% (active).

For the compound `O=C(Nc1nnc(C2=COCCO2)o1)c1ccc([N+](=O)[O-])s1`, the inhibition was -4.65% (inactive).

Take `COc1ccc(Cl)cc1C(=O)OCC(=O)NCc1cccs1`: the inhibition is -4.93% (inactive).

`CN(C)c1ccc(/C=C2\NC(=S)N(Cc3ccccc3)C2=O)cc1`: the inhibition was -149% (inactive).

Regarding `CCc1ccc(C(=O)NC(=S)Nc2ccccc2N2CCOCC2)cc1`, the inhibition was 125% (active).

`COc1ccc(N=C2C=CC(=O)O2)cc1`: the inhibition is 11.2% (inactive).

On to `Cc1cc2c(cc1C)NC(c1ccccn1)C1=C(CC(C)(C)CC1=O)N2` (centres undefined), for which the inhibition was 7.43% (inactive).

For the compound `CN(CCO)c1ccc(/C=N/Nc2nncc3ccccc23)cc1`, the inhibition is 13.7% (inactive).

Consider `CC1=C(C(=O)N(C)C)C(c2ccccc2OC(F)F)NC(=O)N1` (centres undefined), for which the inhibition is -0.09% (inactive).

For the compound `O=C(N[C@@H]1C/C=C\C[C@@H](CC(=O)N(CCO)Cc2ccccc2)C(=O)N[C@H](Cc2ccccc2)COC1=O)OCC1c2ccccc2-c2ccccc21`, the inhibition was 1.02% (inactive).

Regarding `CN1CCN(C2=NCCO2)CC1`, the inhibition is 0.22% (inactive).

In the case of `CCn1c(SCC(=O)NC2CC2)nnc1-c1ccncc1`, the inhibition was 52% (active).

`Cc1nn(-c2ccccc2)c(C)c1/C=C/C(=O)OC(C)C(N)=O` (centres undefined): the inhibition was 23.7% (inactive).

With `CCC(C)[C@H](NC(=O)N1CCn2c1nc1ccccc12)C(=O)NCc1ccc(OC)cc1` (some centres undefined), the inhibition is 52.2% (active).

Turning to `COCCCNC(=O)C1CCC(CNS(=O)(=O)c2ccc(OC)cc2)CC1` (centres undefined), the inhibition was 5.65% (inactive).

`Cc1cccc(N2CCN(C(C)C(=O)N3CCc4ccccc43)CC2)c1C` (centres undefined): the inhibition is -7.95% (inactive).

Take `O=C(CCNC(=O)Cn1ccc2ccccc2c1=O)NCCC1=CCCCC1`: the inhibition was -1.26% (inactive).

On to `CCc1ccc(S(=O)(=O)NCC(O)COc2ccc(OC)cc2)cc1` (centres undefined), for which the inhibition was -4.68% (inactive).

Take `CN1CCN(C(=O)c2cnn(-c3ccccc3)c2NC(=O)c2ccc([N+](=O)[O-])cc2)CC1`: the inhibition was 1.78% (inactive).

As for `Cc1ccc(NS(=O)(=O)c2cccs2)cc1S(=O)(=O)N1CCCCCC1`, the inhibition is 122% (active).

As to `COc1ccc(C)cc1NC(=O)Nc1ccccc1SC`, the inhibition was 23.5% (inactive).

Take `CCc1nn(CCCC(=O)NCc2ccc(C)cc2)c(=O)c2cc3occc3n12`: the inhibition is -4.08% (inactive).

In the case of `CC1CC(C)CN(C(=O)C2CC(=O)N(c3ccc(F)cc3)C2)C1` (centres undefined), the inhibition was -0.72% (inactive).

As to `CN(CCC(=O)Nc1cc(S(=O)(=O)N(C)C)ccc1Cl)CC(=O)Nc1ccc(F)cc1`, the inhibition is -7.88% (inactive).

With `CN(CCOc1ccc(CC2SC(=O)NC2=O)cc1)c1ccccn1` (centres undefined), the inhibition was 66.6% (active) and 12.6% (inactive).

In the case of `CCNC(=O)CC1C(=O)N(c2ccc(F)cc2)C(=O)N1CCc1sccc1C` (centres undefined), the inhibition was 3.16% (inactive).

On to `COc1ccc(OC)c(CNC(=O)Cn2nc(C)c3c(C)n(-c4ccc(C)cc4)nc3c2=O)c1`, for which the inhibition is 9.58% (inactive).

Consider `CCOC(=O)N1CCN(S(=O)(=O)c2cc3c(cc2C)NC(=O)CO3)CC1`, for which the inhibition is -1.54% (inactive).

Regarding `CCOC(=O)c1nnn(-c2nonc2-n2cccc2)c1CN1CCC(C(=O)OCC)CC1`, the inhibition was 17.9% (inactive).

As to `CCc1c(C)nc(N)n2c(SCC(=O)NC3CCCCC3)nnc12`, the inhibition was -4.43% (inactive).

Take `O=C(Cc1cccs1)N(CC1CCCO1)C1(C(=O)NC2CCCCC2)CCCCC1` (centres undefined): the inhibition was -14.9% (inactive).

For the compound `CCOc1ccc(N(CC(=O)Nc2ccccc2F)S(=O)(=O)c2c(C)[nH]c(=O)[nH]c2=O)cc1`, the inhibition was -6.15% (inactive).

For `O=C(Nc1cccc(F)c1)c1coc(=O)c(Br)c1`, the inhibition was 102% (active).

As for `COc1cccc(NC(=O)Nc2ccc(F)cc2)c1`, the inhibition was -2.92% (inactive).

As to `CC(C)c1ccc2c(c1)c(SC(C)(C)C)c(CC(C)(C)C(=O)O)n2Cc1ccc(Cl)cc1`, the inhibition is 54.3% (active).

`COC(=O)c1ccc(Cc2ccccc2)o1`: the inhibition is 53% (active).

Regarding `Cn1nc(N)c2ncc(C(Cl)(Cl)Cl)nc21`, the inhibition was 73.4% (active).

Regarding `COC(=O)c1ccc(CSc2nc3ccccc3c(=O)n2-c2cccc(OC)c2)o1`, the inhibition is 76.5% (active).

In the case of `CCOC(=O)C(C)N(c1ccccc1Cl)S(C)(=O)=O` (centres undefined), the inhibition was -3.83% (inactive).

Consider `CC1CN/C(=C\C(=O)c2ccc(Br)cc2)C(=O)N1` (centres undefined), for which the inhibition is 12.3% (inactive).

As for `Cc1ccc(C)c(NC(=O)C(OC(=O)c2ccc(C)s2)c2ccccc2)c1` (centres undefined), the inhibition is -6.3% (inactive).

Turning to `CC1=C(C(N)=O)C(c2sccc2C)n2nnnc2N1` (centres undefined), the inhibition was -23.7% (inactive).

For the compound `COC(=O)C1=CO[C@@H](O[C@@H]2O[C@H](CO)[C@@H](O)[C@H](O)[C@H]2O)C2C1C[C@H](O)[C@@H]2C` (some centres undefined), the inhibition was 1.31% (inactive).

Take `O=C(CCC(=O)OCC(F)(F)C(F)F)NCc1ccccc1`: the inhibition was 108% (active).

As for `CCCc1cc(=O)n2[nH]c(C)c(-c3ccc(Cl)cc3)c2n1`, the inhibition is 13.7% (inactive).

Turning to `Cc1ccc(NC(=O)c2oc3ccccc3c2C)c([N+](=O)[O-])c1`, the inhibition is -13.1% (inactive).

Regarding `CCOP(=O)(OCC)C(Nc1cccc(C)c1)c1ccc(F)cc1` (centres undefined), the inhibition is -6.82% (inactive).

On to `CCOC(=O)Cn1c2c(c(-c3ccccc3OC)cc1=O)CCCC2`, for which the inhibition is 57.5% (active).

Regarding `CCCC(=O)Nc1cc(OCC)c(NC(=O)NC2CCCCC2)cc1OCC`, the inhibition was 15.3% (inactive).

`CCCCCCCCCCCC(=O)O`: the inhibition is 16.1% (inactive).

With `COc1cccc(OC)c1C(=O)N1CCN(Cc2ccccc2F)CC1`, the inhibition was 24.1% (inactive).

As for `O=C(N[C@H]1C/C=C\C(c2cccc(F)c2)N(Cc2ccccc2)C(=O)C1)OCC1c2ccccc2-c2ccccc21` (some centres undefined), the inhibition was 98.1% (active).

As to `O=C1c2ccccc2C2=Nc3ccccc3SC(c3ccccc3F)C12` (centres undefined), the inhibition is -94.9% (inactive).

Turning to `c1ccc(CCN2CN=C(Nc3nc4ccccc4o3)NC2)cc1`, the inhibition was 13.5% (inactive).

On to `Cc1nn(C)c(Oc2ccccc2)c1CCNS(=O)(=O)c1ccc(F)cc1`, for which the inhibition was -3.36% (inactive).

For `CC1CCc2[nH]c3ccc(C(=O)N(C)CC(=O)Nc4cccc(F)c4)cc3c2C1` (centres undefined), the inhibition is 104% (active).

As to `Cc1ccc(NS(=O)(=O)c2ccc(C(C)C)cc2)cc1S(=O)(=O)N1CCOCC1`, the inhibition is -10.7% (inactive).

For the compound `Fc1ccccc1CNC(=S)Nc1ccc(Cl)cc1`, the inhibition is 66% (active).

For `COc1cc(CNCc2cccs2)cc(Br)c1OC`, the inhibition was 4.12% (inactive).

As to `O=C(c1nnc(-c2ccc(Cl)cc2)o1)C1CCCC1`, the inhibition was 1.38% (inactive).

Turning to `COC(=O)c1ccc(NC(=O)c2ccccc2NS(=O)(=O)c2ccccc2)cc1`, the inhibition is 61% (active).

With `O=C(N[C@H]1C/C=C\C(c2ccc(F)cc2)N(Cc2ccccc2)C(=O)C1)OCC1c2ccccc2-c2ccccc21` (some centres undefined), the inhibition is -13.4% (inactive).

`Cc1c(OC(C)C(=O)NCC2CCC(C(=O)O)CC2)ccc2c1oc(=O)c1ccccc12` (centres undefined): the inhibition is 4.13% (inactive).

Consider `O=S(=O)(NCc1ccc2c(c1)OCO2)c1cccc2nsnc12`, for which the inhibition was -14.6% (inactive).

For `Cn1c(SCC(=O)N2CCCCC2)nc2c(c1=O)SCC2`, the inhibition was -10.6% (inactive).

As to `CCCN1C2=C(C(=O)CCC2)C(c2ccc(O)c(Br)c2)C2=C1CCCC2=O`, the inhibition was -18.3% (inactive).

With `COCCNC(=O)c1ccc(-n2c(SCc3cccnc3)nc3ccccc3c2=O)cc1`, the inhibition was -8.33% (inactive).

Regarding `O=C(CN1CCC(NC(=O)Nc2ccccc2)CC1)Nc1cccc([N+](=O)[O-])c1`, the inhibition was 13.2% (inactive).

With `Cc1ccc(C)c(NC(=O)COC(=O)CSc2ccccc2)c1`, the inhibition was 6.02% (inactive).

As to `[O-][N+]12CCCCC1CCCC2CO` (centres undefined), the inhibition was 8.6% (inactive).

Regarding `COCC(C)n1c(SCC(=O)NC2CCCCC2C)nc2ccccc2c1=O` (centres undefined), the inhibition is 6.09% (inactive).

As for `CC1(C)C/C(=N/Nc2ccc([N+](=O)[O-])cc2[N+](=O)[O-])C(C)(C)O1`, the inhibition was -6.77% (inactive).

With `OC(C#CCN1CCOCC1)(c1ccccc1)C1CCCCC1` (centres undefined), the inhibition was -6% (inactive).

In the case of `Cc1nn(-c2ccc([N+](=O)[O-])cc2)c(N)c1-c1ccccc1`, the inhibition is 51.6% (active).

Take `COc1ccc([N+](=O)[O-])cc1N(CC(O)CN(CC(C)C)CC(C)C)S(=O)(=O)c1ccc(C)cc1` (centres undefined): the inhibition was -23.4% (inactive).

For the compound `O=C(CCOc1ccccc1)NCc1ccccc1`, the inhibition is 2.03% (inactive).

With `CCOCC(=O)Nc1ncc(S(=O)(=O)c2ccc([N+](=O)[O-])cc2)s1`, the inhibition was -6.17% (inactive).

In the case of `CC(=O)Nc1ccc(NC(=O)[C@@H](NC(=O)c2cccc(C)c2)C(C)C)cc1`, the inhibition was 4.4% (inactive).

Regarding `COc1ccccc1-n1c(C)nc2cc(C(=O)NCc3ccc4c(c3)OCO4)ccc21`, the inhibition was 20.9% (inactive).

For the compound `CCOC(=O)N1CCN(C(=O)Cn2cnc3ccccc3c2=O)CC1`, the inhibition is 72.2% (active).

For the compound `COCc1[nH]nc2c1C(C1C=CCCC1)C(C#N)=C(N)O2` (centres undefined), the inhibition is -8.71% (inactive).

As to `COc1ccccc1C(=O)N1CCN=C1SCc1cccnc1`, the inhibition is 11.4% (inactive).

Regarding `CCOP(=O)(OCC)C(Nc1ccc([N+](=O)[O-])cc1)c1ccc(Cl)cc1` (centres undefined), the inhibition was 40.7% (inactive).

Consider `O=C(CSC1=Nc2ccccc2C2=NC(c3ccccc3)C(=O)N12)NCC1CCCO1` (centres undefined), for which the inhibition is 10.2% (inactive).

Regarding `O=C1CCC(CCC(=O)N2CCCC(C(=O)c3ccc(Cl)cc3)C2)=NN1` (centres undefined), the inhibition is -7.3% (inactive).

In the case of `CC(C)=N/N=C1/NC(=O)C(Cc2ccccc2)S1` (centres undefined), the inhibition was 2.42% (inactive).

The values above are taken from PubChem BioAssay AID588475 (Sanford-Burnham Center for Chemical Genomics, 2011).
